The list is not random: actives were taken first. Their share in the collection is about 19%.
TDP1 cell noCPT = qHTS for Inhibitors of human tyrosyl-DNA phosphodiesterase 1 (TDP1): qHTS in cells in absence of CPT. DT40 Tdp1-/- hTDP1 cells, no CPT, ATP luminescence, 48 h. Potency, µM (titrated, usually from 46.2 µM), for inactives: at the highest dose activity change, negative = growth inhibition, usual class: inhibitors. actives 15% (n = 420,000). AID 686978, 2013; also: potency is read from the fitted curve at half-maximal effect; % is scaled to controls: 0 for no effect and ±100 for the full control effect; nearly all actives have a fitted effect of over 55% in size
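Camptothecin absent (DMSO only). Human TDP1-complemented DT40 knockout cells, 400 cells/well, 37 °C for minimum 48 hr; ATP measured via CellTiter-Glo, 30 min dark incubation, luminescence.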
HepG2 tox = kills HepG2 cells in TGF-b inhibitor counter-screen | AID 588856 | actives 0.76% (n = 410,000) | Potency, µM (series often up to 46.1 µM), for the others: at the top dose activity change, negative = cytotoxicity, hits mostly cytotoxic | HepG2 CAGA-GFP viability, ATP luminescence, 18 h; also: potency is read from the fitted curve at half-maximal effect
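HepG2 CAGA-GFP cells (1000/well, DMEM with 1% FBS) received compound, then TGF-beta at 500 pg/mL final, and were incubated 18 hours at 37 degrees C. Viability was read by CellTiter-Glo luminescence. Media-only wells were set as complete cell-killing and DMSO as no toxicity.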
IL1B secr inh = inhibitors of inflammasome signaling (IL-1 beta secretion) | THP-1 LPS/ATP IL-1B secretion, AlphaLISA, 16 h; active compounds read low | activity change, % at 57.5 µM | actives 4.7% (n = 360,000) | AID 743279; in the data active = activity change below about -50%; inconclusive = mostly about -30% to -49%; also: % is scaled to controls: 0 for no effect and ±100 for the full control effect
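Secreted IL-1B measured by AlphaLISA bead assay after 16 h compound exposure of THP-1 cells; compounds (final up to 57.5 uM) added 1 h before LPS (250 ng/mL) and ATP (1.25 mM) stimulation; lower signal means less secretion.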
TGFb inhibitor = blocks TGF-b signaling; HepG2 CAGA-GFP TGF-b/SMAD3 reporter, GFP fluorescence, 18 h; TGF-beta stimulated, 500 pg/mL final; Potency, µM (highest dose often 46.1 µM), for the others: at the top dose activity, negative = inhibition, most hits filed as inhibitors; actives 1.2% (n = 410,000); AID 588855; also: potency is read from the fitted curve at half-maximal effect; % is scaled to controls: 0 for no effect and ±100 for the full control effect; nearly all actives have a fitted effect of over 65% in size
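First, reporter cells (HEPG2 CAGA-GFP) rested 2 h at 37 degrees C. Next, compounds were pinned in and TGF-beta added to 500 pg/mL final. After 18 h, GFP was imaged per cell and summed per well.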
TDP1 cell CPT = DT40-hTDP1 cell growth loss with CPT; chicken DT40 Tdp1-/-;hTDP1 cells + 20 nM CPT, ATP luminescence, 48 h; Potency, µM (highest dose often 46.2 µM), for inactives: top-dose activity change, negative = growth inhibition, usual class: inhibitors; actives 12% (n = 420,000); also: potency is read from the fitted curve at half-maximal effect; % is scaled to controls: 0 for no effect and ±100 for the full control effect; nearly all actives have a fitted effect of over 55% in size
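Chicken DT40 Tdp1-/- cells complemented with human TDP1, 400 cells/well, exposed to compounds plus 20 nM camptothecin for at least 48 h at 37 C; viability read as ATP content by CellTiter-Glo luminescence.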
TDP1 inh = TDP1 (human) enzyme inhibition. Q9NUW8. recombinant TDP1, AlphaScreen DNA substrate cleavage. actives 0.28% (n = 350,000). AID 485290. Potency, µM (series often up to 130 µM), without a hit: at the highest dose activity change, negative = inhibition, hits mostly inhibitors; also: potency is read from the fitted curve at half-maximal effect; % is scaled to controls: 0 for no effect and ±100 for the full control effect; nearly all actives have a fitted effect of over 40% in size
Target sequence (Q9NUW8 whole entry, looked up): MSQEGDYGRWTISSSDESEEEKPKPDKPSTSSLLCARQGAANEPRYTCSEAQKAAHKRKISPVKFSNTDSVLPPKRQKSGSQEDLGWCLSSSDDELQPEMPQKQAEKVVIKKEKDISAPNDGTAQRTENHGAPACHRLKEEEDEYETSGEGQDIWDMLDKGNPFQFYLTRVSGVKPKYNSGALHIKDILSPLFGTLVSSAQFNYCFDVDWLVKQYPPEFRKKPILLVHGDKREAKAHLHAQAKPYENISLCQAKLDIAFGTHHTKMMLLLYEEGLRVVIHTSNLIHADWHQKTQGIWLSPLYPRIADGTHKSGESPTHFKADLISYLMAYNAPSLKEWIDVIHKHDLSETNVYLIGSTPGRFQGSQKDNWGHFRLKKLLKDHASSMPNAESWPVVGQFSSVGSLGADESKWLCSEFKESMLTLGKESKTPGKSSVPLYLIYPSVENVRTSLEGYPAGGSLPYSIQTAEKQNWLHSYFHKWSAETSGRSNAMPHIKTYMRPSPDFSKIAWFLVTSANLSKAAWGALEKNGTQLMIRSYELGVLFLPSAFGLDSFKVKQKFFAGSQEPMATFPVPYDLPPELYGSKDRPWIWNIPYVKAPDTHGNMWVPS
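Steps: enzyme plus compound, 15 min RT; add biotin/phosphotyrosine-FITC oligonucleotide (15 nM final), react 5 min; add donor/acceptor beads (10 ug/ml final), 10 min; read AlphaScreen. Tdp1 at 1 nM final.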
Active calls of the source: *; [ ] = another dose, or the depositor's remark. Unless noted, calls follow the shape of the dose curve; as a rule, active = well fitted curve in the direction sought with a large enough effect; inconclusive = small, poorly fitted or top-dose-only effect, or another doubt; inactive = no such curve, though single readings can be large; an effect the other way counts as inactive or inconclusive.

Screening COc1cc(N)c(N)cc1OC returned TDP1 cell noCPT inconclusive, HepG2 tox 6.8%, TGFb inhibitor -10.0% and TDP1 cell CPT inconclusive.
Screening COc1ccc(OC)c(S(=O)(=O)N/N=C(/C)c2c[nH]c3ccccc23)c1 returned TDP1 cell noCPT 12.3%, HepG2 tox 7.5%, IL1B secr inh 35.1, TGFb inhibitor 2.3%, TDP1 cell CPT -15.6% and TDP1 inh 2.2%[56.1 µM].
Screening COc1ccc(-c2nn3c(=O)cc(CN4CCN(C(=O)/C=C/c5ccccc5)CC4)nc3s2)cc1 returned TDP1 cell noCPT inconclusive, HepG2 tox -16.5%, TGFb inhibitor -16.7%, TDP1 cell CPT -10.5% and TDP1 inh 0.0%.
COC(=O)CSc1[nH]c2ccccc2c1[N+](=O)[O-] was read as TDP1 cell noCPT -28.8%, HepG2 tox -22.8%, IL1B secr inh 5.5, TGFb inhibitor inconclusive, TDP1 cell CPT 18.4µM* and TDP1 inh 1.2%.
Screening COc1ccc(NC(=O)C2CCC(N3C(=O)C4CCCCC4C3=O)CC2)cc1 (centres undefined) returned TDP1 cell noCPT -27.8%, HepG2 tox 5.1%, IL1B secr inh 12.7, TGFb inhibitor 1.3%, TDP1 cell CPT 10.2% and TDP1 inh 4.9%.
For CCN(CC(=O)Nc1ccc2c(c1)OCCO2)C(=O)c1ccc(CS(C)(=O)=O)cc1 the results were TDP1 cell noCPT 2.0%, HepG2 tox -6.4%, IL1B secr inh 24.5, TGFb inhibitor 14.5%, TDP1 cell CPT -6.6% and TDP1 inh 0.9%.
For COC(=O)C(CCSC)NS(=O)(=O)c1ccc(Cl)cc1 (centres undefined) the results were TDP1 cell noCPT -18.5%, HepG2 tox 1.6%, IL1B secr inh 7.6, TGFb inhibitor 2.2%, TDP1 cell CPT -9.4% and TDP1 inh 2.6%.
For CC1CN(c2ncnc3c2c(-c2ccccc2)cn3-c2ccc(F)cc2)CC(C)O1 (centres undefined) the results were TDP1 cell noCPT 9.2µM*, HepG2 tox -1.0%, IL1B secr inh inconclusive, TGFb inhibitor -18.6%, TDP1 cell CPT 16.4µM* and TDP1 inh -6.3%.
Cc1cc(C)cc(C(=O)Nc2ccc(-c3cn4cccnc4n3)cc2)c1 was read as TDP1 cell noCPT 9.2µM*, HepG2 tox -33.9%, TGFb inhibitor inconclusive, TDP1 cell CPT inconclusive and TDP1 inh -3.8%.
Screening CCOC(=O)CNC(=S)N(Cc1ccccc1)Cc1cccs1 returned TDP1 cell noCPT -2.2%, HepG2 tox -5.0%, IL1B secr inh -4.9, TGFb inhibitor -13.6%, TDP1 cell CPT 0.1% and TDP1 inh 1.2%.
CN(C)CCCN(C(=O)/C=C/c1cccs1)c1nc2ccc(F)cc2s1 was read as TDP1 cell noCPT 4.61µM*, HepG2 tox 15.8µM*, IL1B secr inh -104.2*, TGFb inhibitor 17.0%, TDP1 cell CPT 2.59µM* and TDP1 inh 8.1%.
O=[N+]([O-])c1ccc(N2CCN(c3ccccc3Cl)CC2)cn1 was read as TDP1 cell noCPT 20.6µM*, HepG2 tox -1.9%, IL1B secr inh -0.9, TGFb inhibitor -0.7%, TDP1 cell CPT 18.4µM* and TDP1 inh 6.8%.
`CCOC(=O)C1CCN(c2ncnc3c2c(-c2ccccc2)cn3-c2ccc(C)c(Cl)c2)CC1` gave TDP1 cell noCPT 1.0%, HepG2 tox -22.4%, TGFb inhibitor -2.9%, TDP1 cell CPT 1.3% and TDP1 inh 5.2%.
O=C1C=C(c2ccccc2)C(c2ccccc2)C1O (centres undefined) was read as TDP1 cell noCPT -19.0%, HepG2 tox -3.2%, IL1B secr inh 7.5, TGFb inhibitor 3.7% and TDP1 cell CPT -16.7%.
Screening COc1ccccc1N1CCN(C(=O)c2c(C)cc(=O)oc2C)CC1 returned TDP1 cell noCPT 4.0%, HepG2 tox 8.2%, IL1B secr inh 0.0, TGFb inhibitor -2.6%, TDP1 cell CPT 1.5% and TDP1 inh 2.4%.
c1ccc2c(c1)nnn2CNc1nccs1 was read as TDP1 cell noCPT -33.4%, HepG2 tox -11.2%, IL1B secr inh 10.5, TGFb inhibitor 3.1%, TDP1 cell CPT 9.2µM* and TDP1 inh 2.6%.
For COC(=O)c1ccc(-c2csc(NC(=O)c3c(C)noc3C)n2)cc1 the results were TDP1 cell noCPT 20.6µM*, HepG2 tox 12.8%, IL1B secr inh 48.1, TGFb inhibitor 0.9%, TDP1 cell CPT 16.4µM* and TDP1 inh -0.1%.
N#Cc1cccc(C(=O)Nc2cccc(S(=O)(=O)N3CCCC3)c2)c1 was read as TDP1 cell noCPT -24.5%, HepG2 tox -12.6%, IL1B secr inh -4.6, TGFb inhibitor -22.6%, TDP1 cell CPT -9.7% and TDP1 inh 1.6%.
`CC(=O)Nc1ccc(NC(=O)COc2cc(C)cc3oc(=O)cc(C)c23)cc1` gave TDP1 cell noCPT 6.7%, HepG2 tox 4.4%, IL1B secr inh 12.7, TGFb inhibitor -0.5%, TDP1 cell CPT -10.6% and TDP1 inh 2.3%.
`COc1cccc(NC(=O)CCNS(=O)(=O)c2ccc3c(c2)CCCC(=O)N3)c1` gave TDP1 cell noCPT -13.9%, HepG2 tox 3.0%, TGFb inhibitor 2.2%, TDP1 cell CPT 2.3% and TDP1 inh 3.8%.
Screening O=C(/C=C/c1cccc(C(F)(F)F)c1)Nc1cccc(C(F)(F)F)c1 returned TDP1 cell noCPT 23.1µM*, HepG2 tox -99.0%, IL1B secr inh -92.4*, TGFb inhibitor inconclusive, TDP1 cell CPT 23.1µM* and TDP1 inh 1.0%.
Screening CC1(C(=O)Nc2cnc3ccccc3c2)CCN1C(=O)C/C=C/c1ccccc1 (centres undefined) returned TDP1 cell noCPT 6.51µM*, HepG2 tox 8.0%, IL1B secr inh -0.3, TGFb inhibitor 32.0% and TDP1 cell CPT 3.26µM*.
`CC1CCN(c2ccc(-c3nc(-c4ccccc4)no3)cc2[N+](=O)[O-])CC1` gave TDP1 cell noCPT inconclusive, HepG2 tox -9.5%, TGFb inhibitor 5.3%, TDP1 cell CPT inconclusive and TDP1 inh 11.4%.
Screening COCCNC(=O)C1CCCN(C(=O)c2ccnc(Cl)c2)CC1 (centres undefined) returned TDP1 cell noCPT -15.9%, HepG2 tox 3.5%, IL1B secr inh -62.3*, TGFb inhibitor -3.1% and TDP1 cell CPT -10.5%.
Screening COc1ccc(C#Cc2c(-c3ccsc3)oc3ccc(N4CCOCC4)cc23)cc1 returned TDP1 cell noCPT -20.2%, HepG2 tox -27.7%, IL1B secr inh -8.3, TGFb inhibitor -8.1% and TDP1 cell CPT inconclusive.
Screening C#CCNC(=O)C[C@@H]1C[C@@]2(C(=O)OCC)CCCC=C2N(Cc2ccc(Cl)cc2Cl)C1=O returned TDP1 cell noCPT inconclusive, IL1B secr inh -18.8 and TDP1 cell CPT inconclusive.
For O=S(=O)(Nc1cccc2cccnc12)c1ccccc1O the results were TDP1 inh 21.5%.
`O=C(NNC(=S)Nc1cccc(C(F)(F)F)c1)c1ccccc1Cl` gave TDP1 cell noCPT 18.4µM*, HepG2 tox -83.8%, IL1B secr inh inconclusive, TGFb inhibitor 14.1µM*, TDP1 cell CPT inconclusive and TDP1 inh 2.7%.

Bioassay records deposited in PubChem BioAssay by National Center for Advancing Translational Sciences (NCATS).
